# Assay results published in PubChem BioAssay (NCATS).
# Unmarked numbers belong to inactive results. Inconclusive results are not listed. A call without a number means that no potency is given here. Activity calls are given as the source filed them. Unless noted, the call rests on the fitted dose curve; in most records, active means well fitted curve in the direction sought with a large enough effect; inconclusive means small, poorly fitted or top-dose-only effect, or another doubt; inactive means no such curve, though single readings can be large; an effect the other way counts as inactive or inconclusive.
# Experiments:
# [1] = target: Ubiquitin carboxyl-terminal hydrolase 1 (Homo sapiens) (UniProt O94782); experiment: Inhibitors of USP1/UAF1: Pilot qHTS (AID 504865); further: nearly all actives have a fitted effect of over 35% in size; further: potency means the concentration at half of the fitted maximal effect;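 on activity change, negative = inhibition: rhodamine fluorescence freed from ubiquitin-rhodamine substrate followed over time; top concentration of the series differs between compounds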
# Method in brief: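 Kinetic fluorescence assay: 1nM USP1/UAF1, 15 min compound preincubation, then 150nM Ub-Rho; 480/540 nm.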
# [2] = test system: ATS189; experiment: qHTS profiling for inhibitors of Plasmodium falciparum proliferation (AID 504749); further: nearly all actives have a fitted effect of over 60% in size; further: potency means the concentration at half of the fitted maximal effect; conditions: P. falciparum in erythrocytes, SYBR Green DNA, 72 h; series mostly up to 28.7 µM
# Method in brief: (§1)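 P. falciparum-infected erythrocytes (0.3% parasitemia, 2.5% hematocrit) incubated with compound 72 h at 37 C, 5% CO2. Parasite DNA detected by SYBR Green after lysis, overnight at room temperature; normalised to 0.29 uM artemisinin and DMSO.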
# [3] = test system: ATS95; experiment: as above; conditions: P. falciparum in erythrocytes, SYBR Green DNA, 72 h; series mostly up to 28.7 µM
# Method in brief: as §1
# [4] = test system: CP191; experiment: as above; conditions: P. falciparum in erythrocytes, SYBR Green DNA, 72 h; series mostly up to 28.7 µM
# Method in brief: as §1
# [5] = test system: CP250; experiment: as above; conditions: P. falciparum in erythrocytes, SYBR Green DNA, 72 h; series mostly up to 28.7 µM
# Method in brief: as §1
# [6] = test system: P93_24; experiment: as above; conditions: P. falciparum in erythrocytes, SYBR Green DNA, 72 h; series mostly up to 28.7 µM
# Method in brief: as §1
# [7] = test system: P94_40; experiment: as above; conditions: P. falciparum in erythrocytes, SYBR Green DNA, 72 h; series mostly up to 28.7 µM
# Method in brief: as §1
# [8] = test system: TAB165; experiment: as above; conditions: P. falciparum in erythrocytes, SYBR Green DNA, 72 h; series mostly up to 28.7 µM
# Method in brief: as §1
# [9] = test system: W2; experiment: as above; conditions: P. falciparum in erythrocytes, SYBR Green DNA, 72 h; series mostly up to 28.7 µM
# Method in brief: as §1
# [10] = test system: C2A; experiment: as above; conditions: P. falciparum in erythrocytes, SYBR Green DNA, 72 h; series mostly up to 28.7 µM
# Method in brief: as §1
# [11] = Confirmation and Secondary Assay for Modulators of Hemoglobin Beta Chain Splicing at IVS2 654 locus (AID 910);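 further: HeLa cells stably carrying EGFP split by mutant beta-globin IVS2-654 intron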
# Method in brief: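 HeLa cells stably expressing EGFP interrupted by β-globin IVS2-654 intron, seeded overnight in Opti-MEM/2% FCS, then treated 2 days at 37 °C. Restored splicing read as total peak GFP intensity per well by laser scanning cytometry (488 nm excitation, 500–520 nm emission); 500 nM antisense PNA as control.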
# [12] = Confirmation and Secondary Assay for Modulators of Hemoglobin Beta Chain Splicing at IVS2 705 locus (AID 930);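 further: HeLa cells stably expressing the EGFP-705 splicing reporter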
# Method in brief: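 HeLa cells stably carrying EGFP interrupted by mutant beta-globin IVS2-705 intron (CMV-driven) were seeded at 500 cells/well, treated next day with compound for 2 days at 37C; corrected splicing restores EGFP, read as total peak GFP intensity per well.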
# [13] = target: Mitogen-activated protein kinase 10 (Mus musculus) (UniProt Q61831); experiment: JNK3 AlphaScreen Assay (AID 530; active means well fitted curve in either direction with a large enough effect, not every such curve was filed as active;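 further: kinase came from lysate of stimulated human HepG2 cells; signal reports phosphorylation of biotinylated GST-cJun 1-79 at Ser73 with 10 µM ATP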)
# Method in brief: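 Pre-activated (IL-1β/TNFα) JNK3 in HepG2 lysates phosphorylates biotin-GST-cJun(1-79), 10 uM ATP; anti-phospho-cJun(Ser73) AlphaScreen read at room temperature, pH 7.6 Tris buffer. Compounds pre-incubated 15 min as titrations.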
# [14] = target: DNA dC->dU-editing enzyme APOBEC-3G (Homo sapiens) (UniProt Q9HC16); experiment: qHTS for inhibitors of Vif-A3G interactions: Validation (AID 588379)
# Method in brief: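 HeLa cells stably expressing Vif and A3G-eYFP, 700 cells/well, incubated overnight at 37 deg C, then exposed to compound overnight at 37 deg C. Inhibition of Vif-mediated degradation read as increased yellow fluorescence (Ex 488/Em 500-530) by laser-scanning cytometry.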
# [15] = qHTS for Inhibitors of Plasmodium falciparum (CP250) proliferation (AID 504320)
# Method in brief: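 Erythrocytes infected with P. falciparum line (0.3% parasitemia, 2.5% hematocrit final) incubated with compounds 72 h at 37 °C, 5% CO2; SYBR Green lysis buffer added, fluorescence read next day. Normalized to 0.29 uM artemisinin and DMSO.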
# Ubiquitin carboxyl-terminal hydrolase 1 (Homo sapiens), sequence (O94782 whole entry, looked up): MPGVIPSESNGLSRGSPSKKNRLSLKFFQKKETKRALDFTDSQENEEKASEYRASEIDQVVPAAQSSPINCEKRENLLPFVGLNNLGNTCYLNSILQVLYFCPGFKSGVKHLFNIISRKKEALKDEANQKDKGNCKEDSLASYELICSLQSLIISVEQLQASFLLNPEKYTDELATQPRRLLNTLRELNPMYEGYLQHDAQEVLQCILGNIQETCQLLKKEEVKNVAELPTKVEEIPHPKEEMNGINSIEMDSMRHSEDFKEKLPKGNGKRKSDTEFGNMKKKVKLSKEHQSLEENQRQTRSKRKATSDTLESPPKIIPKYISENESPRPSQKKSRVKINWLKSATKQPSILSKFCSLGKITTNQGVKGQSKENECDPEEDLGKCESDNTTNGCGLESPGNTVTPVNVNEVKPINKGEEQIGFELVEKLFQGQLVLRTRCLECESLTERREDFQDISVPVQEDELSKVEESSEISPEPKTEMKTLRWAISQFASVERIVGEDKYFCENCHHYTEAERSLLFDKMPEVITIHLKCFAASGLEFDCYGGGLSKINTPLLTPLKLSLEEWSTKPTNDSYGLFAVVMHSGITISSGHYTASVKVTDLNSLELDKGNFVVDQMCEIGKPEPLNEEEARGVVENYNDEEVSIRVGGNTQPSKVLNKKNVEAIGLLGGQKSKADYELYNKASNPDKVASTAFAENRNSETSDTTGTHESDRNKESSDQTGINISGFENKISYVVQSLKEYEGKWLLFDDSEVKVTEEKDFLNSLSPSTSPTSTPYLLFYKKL
# DNA dC->dU-editing enzyme APOBEC-3G (Homo sapiens), sequence (Q9HC16 whole entry, looked up): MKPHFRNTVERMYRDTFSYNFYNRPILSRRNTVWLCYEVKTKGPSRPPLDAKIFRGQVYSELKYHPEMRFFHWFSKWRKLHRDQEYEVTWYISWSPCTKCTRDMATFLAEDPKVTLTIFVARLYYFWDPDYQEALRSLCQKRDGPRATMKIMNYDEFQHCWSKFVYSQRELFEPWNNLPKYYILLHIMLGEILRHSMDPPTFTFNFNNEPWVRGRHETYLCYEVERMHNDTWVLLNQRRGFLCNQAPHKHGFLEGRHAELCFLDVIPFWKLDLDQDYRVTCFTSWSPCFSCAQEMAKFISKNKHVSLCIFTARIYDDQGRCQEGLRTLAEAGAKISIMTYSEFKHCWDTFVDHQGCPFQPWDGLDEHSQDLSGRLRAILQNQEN
structure (smiles),measurement,setting,value
OC[C@@H](O)C(O[C@@H]1O[C@@H](CO)[C@H](O)[C@H](O)[C@H]1O)[C@H](O)[C@@H](O)CO (some centres not stated),Potency,[1],inactive
same,Potency,[2],inactive
same,Potency,[3],inactive
same,Potency,[4],inactive
same,Potency,[5],inactive
same,Potency,[6],inactive
same,Potency,[7],inactive
same,Potency,[8],inactive
same,Potency,[9],inactive
COC(=O)C1C2CC3c4[nH]c5cc(OC)ccc5c4CCN3CC2CC(OC)C1OC (configuration not stated),Potency,[1],inactive
same,Potency,[2],inactive
same,Potency,[3],inactive
same,Potency,[10],inactive
same,Potency,[4],inactive
same,Potency,[5],inactive
same,Potency,[6],inactive
same,Potency,[7],inactive
same,Potency,[8],inactive
Nc1nc(Cl)nc2c1ncn2[C@@H]1O[C@H](CO)[C@H](O)C1F (some centres not stated),Potency,[1],inactive
same,Potency,[2],inactive
same,Potency,[3],inactive
same,Potency,[10],inactive
same,Potency,[4],inactive
same,Potency,[5],inactive
same,Potency,[6],inactive
same,Potency,[7],inactive
same,Potency,[8],inactive
same,Potency,[9],inactive
CCCCC(=O)OC1CCC2C3CCc4cc(O)ccc4C3CC[C@]12C (some centres not stated),Potency,[11],inactive
same,Potency,[12],inactive
same,Potency,[10],inactive
same,Potency,[5],inactive
CC1(C)SC2[C@@H](N=CN3CCCCCC3)C(=O)N2[C@H]1C(=O)O (some centres not stated),Potency,[1],inactive
same,Potency,[2],inactive
same,Potency,[3],inactive
same,Potency,[10],inactive
same,Potency,[4],inactive
same,Potency,[5],inactive
same,Potency,[6],inactive
C=C1/C(=C\C=C2/CCC[C@]3(C)[C@@H]([C@H](C)/C=C/[C@@H](O)C4CC4)CC[C@@H]23)C[C@@H](O)C[C@@H]1O,Potency,[2],inactive
same,Potency,[3],inactive
same,Potency,[10],inactive
same,Potency,[4],inactive
Oc1cc2cc(CCN3CCN(c4nsc5ccccc45)CC3)c(Cl)cc2[nH]1,Potency,[2],inactive
same,Potency,[3],inactive
same,Potency,[10],inactive
same,Potency,[7],inactive
CN(C)CC[C@@](O)(c1ccccc1)c1ccccc1Cl,Potency,[1],inactive
same,Potency,[2],5.62 µM (active)
same,Potency,[3],11.2 µM (active)
same,Potency,[6],5.62 µM (active)
same,Potency,[7],6.31 µM (active)
same,Potency,[8],6.31 µM (active)
same,Potency,[9],1.2 µM (active)
C=C1CC[C@H](O)C/C1=C/C=C1\CCC[C@]2(C)[C@@H]([C@H](C)CCCC(C)(C)O)CC[C@@H]12,Potency,[8],12.6 µM (active)
CC[C@H]1OC(=O)[C@H](C)C(=O)[C@H](C)[C@@H](OC2O[C@H](C)C[C@H](N(C)C)[C@@H]2O)[C@@](C)(OC)C[C@@H](C)C(=O)[C@@H](C)C2N(CCCCn3cnc(-c4cccnc4)c3)C(=O)O[C@@]21C (some centres not stated),Potency,[10],inactive
same,Potency,[5],inactive
O=C(O)c1ccccc1-c1c2ccc(=O)cc-2oc2cc(O)ccc12,"activity change, negative = inhibition",[1],-94.3% [at 11.4 µM]
NC(C(=O)O)C(O)c1ccc(O)c(O)c1 (configuration not stated),Potency,[1],22.4 µM (active)
C=C1N[C@]2(C(=O)COC(C)=O)[C@@H](C[C@H]3[C@@H]4CCC5=CC(=O)C=C[C@]5(C)[C@H]4[C@@H](O)C[C@@]32C)O1,Potency,[1],inactive
same,Potency,[9],15.1 µM (active)
CCN(CC)CCOCCOC(=O)C(CC)(CC)c1ccccc1 (tested in a mixture with another compound),Potency,[1],inactive
same,Potency,[3],inactive
same,Potency,[4],10 µM (active)
same,Potency,[9],0.849 µM (active)
C=C1CC2C3C=C(C)C4=CC(=O)CCC4(C)C3CCC2(C)[C@@]1(OC(C)=O)C(C)=O (some centres not stated),Potency,[10],inactive
same,Potency,[5],inactive
O=C(NC(CO)C(O)c1ccc([N+](=O)[O-])cc1)C(Cl)Cl (configuration not stated),Potency,[11],inactive
same,Potency,[12],inactive
same,Potency,[1],inactive
same,Potency,[3],inactive
C=C1CC[C@H](O)C/C1=C/C=C1\CCC[C@]2(C)[C@@H]([C@H](C)CC[C@@H](O)C(C)(C)O)CC[C@@H]12,Potency,[8],14.1 µM (active)
same,Potency,[9],12 µM (active)
COc1ccc(CC(C)NCC(O)c2ccc(O)c(NC=O)c2)cc1 (configuration not stated),Potency,[1],inactive
C[C@@H]1CC2[C@@H]3C[C@H](F)C4=CC(=O)C(Cl)=C[C@]4(C)[C@@]3(F)[C@H](O)C[C@]2(C)[C@@]1(O)C(=O)CO (some centres not stated),Potency,[2],inactive
same,Potency,[5],inactive
Cc1cc(O)c2c(c1)OC1(C)CCC3C(C)(C)CCCC34COC2C14 (configuration not stated),Potency,[10],inactive
same,Potency,[9],8.49 µM (active)
CCC1OC(=O)C[C@@H](O)[C@H](C)[C@@H](OC2OC(C)CC(N(C)C)C2O)[C@@H](CC=O)C[C@@H](C)C(=O)/C=C/[C@]2(C)OC2C1C (some centres not stated),Potency,[1],inactive
same,Potency,[6],1.12 µM (active)
same,Potency,[9],1.2 µM (active)
CC1=C(/C=C/C(C)=C\C=C\C(C)=C\C=C\C=C(C)\C=C\C=C(C)\C=C\C2=C(C)C[C@@H](O)CC2(C)C)C(C)(C)C[C@H](O)C1,Potency,[4],inactive
same,Potency,[6],12.6 µM (active)
same,Potency,[8],11.2 µM (active)
same,Potency,[9],8.49 µM (active)
Cc1cncc(C(=O)O)[n+]1[O-],Potency,[1],inactive
same,Potency,[3],inactive
same,Potency,[7],inactive
same,Potency,[9],inactive
CCOc1ccccc1O[C@@H](c1ccccc1)[C@@H]1CNCCO1,Potency,[13],inactive
same,Potency,[1],inactive
same,outcome,[14],inactive
same,Potency,[5],inactive
same,Potency,[6],10 µM (active)
same,Potency,[8],10 µM (active)
same,Potency,[9],2.69 µM (active)
COC(=O)CCC(=O)OC1(C)C(=O)C=C2C=C(C3CC3)N(C3CCCC3)C=C2C1=O (configuration not stated),Potency,[15],inactive
COC(=O)C1=C(C(=O)OC)[C@@H]2N(C)c3ccccc3[C@@]23C[C@@H](C(=O)OC)N(C(=O)COCc2ccccc2)C3=N1,Potency,[15],inactive
COC(=O)CCCC1=CC2=CC(=O)C(C)(OC(=O)c3cccs3)C(=O)C2=CN1CCCCO (configuration not stated),Potency,[15],inactive
COC(=O)CCC(=O)OC1(C)C(=O)C=C2C=C(C3CC3)N(CCCCO)C=C2C1=O (configuration not stated),Potency,[15],inactive
COC(=O)CCC(=O)OC1(C)C(=O)C2=CN(CCc3ccccn3)C(c3ccc(OC)cc3)=CC2=C(Br)C1=O (configuration not stated),Potency,[15],inactive
O=C1c2cc(Br)ccc2O[C@@H](c2ccc3c(c2)OCO3)[C@@H]1O,Potency,[15],inactive
COC(=O)C1=C(C(=O)OC)[C@@H]2N(C)c3ccccc3[C@@]23C[C@@H](CO)N(C(=O)C2CCC2)C3=N1,Potency,[15],inactive
COC(=O)[C@@H]1[C@@H](C)N(Cc2ccccc2)C(=O)N[C@H]1c1ccccc1,Potency,[15],inactive
CCCCC1=CC2=CC(=O)C(C)(OC(=O)CC)C(=O)C2=CN1CCN1CCOCC1 (configuration not stated),Potency,[15],inactive
CCCCC1=CC2=C(c3ccco3)C(=O)C(C)(OC(=O)c3ccc(OC)cc3)C(=O)C2=CN1CC(C)C (configuration not stated),Potency,[15],inactive
CC(=O)c1ccc([C@@H]2C=C[C@H](O)[C@@H](CO)O2)cc1,Potency,[15],inactive
COC(=O)C1=C(C(=O)OC)[C@@H]2N(C)c3ccccc3[C@@]23C[C@@H](C(=O)OC)N(C(=O)CC(C)C)C3=N1,Potency,[15],inactive
CCOC(=O)NN=C1C[C@@H](O)[C@@H](O)[C@@H]2[C@H]3C(=O)N(C4CCCCC4)C(=O)[C@@H]3CC[C@@H]12,Potency,[15],inactive
COC(=O)CCC(=O)OC1(C)C(=O)C2=CN(CCN3CCOCC3)C(c3ccc(OC)cc3)=CC2=C(Br)C1=O (configuration not stated),Potency,[15],inactive
COc1ccc(C2=CC3=C(Br)C(=O)C(C)(OC(=O)c4cnc5ccccc5n4)C(=O)C3=CO2)cc1 (configuration not stated),Potency,[15],inactive
Fc1ccccc1-c1nc(-c2ccccc2)oc1NC1CCCCC1,Potency,[15],inactive
CC1(OC(=O)CCc2ccccc2)C(=O)C=C2C=C(c3ccc(C#N)cc3)N(CCc3ccccn3)C=C2C1=O (configuration not stated),Potency,[15],inactive
C[C@H]1Cc2c(-c3ccccc3)nc3c(c2CO1)CN(S(=O)(=O)c1ccc(C#N)cc1)CC3,Potency,[15],inactive
CCOC(=O)CCCNC(=O)N1CCc2nc(-c3ccccc3)c3c(c2C1)CO[C@@H](C)C3,Potency,[15],inactive
CCCCC1=CC2=C(c3ccco3)C(=O)C(C)(OC(=O)c3ccc(OC)cc3)C(=O)C2=CN1CCCCO (configuration not stated),Potency,[15],inactive
CC1(OC(=O)c2cnc3ccccc3n2)C(=O)C=C2C=C3CCCN3C=C2C1=O (configuration not stated),Potency,[15],inactive
